Only some compounds are listed: those with a hit (about 0.9% of all), similar ones and a draw of the others.
BioA inh – M. tuberculosis BioA enzyme inhibitors, primary screen, biochemical, plate reader, single point, HTS | 360,000 compounds, 0.096% hits | AID 602481, 2012 | inhibition, % at 9.99 µM | purified M. tuberculosis BioA enzyme; in the data active means inhibition above about 40%
Mtb UGM inh – M. tuberculosis UGM enzyme inhibitors, primary screen, biochemical, fluorescence polarization, single point | 320,000 compounds, 0.06% hits | purified UGM, fluorescence polarization probe displacement | inhibition, % at 10 µM | UDP-galactopyranose mutase (Mycobacterium tuberculosis (strain ATCC 25618 / H37Rv)), …; in the data active means inhibition above about 10%, passing the limit was not always enough
Rv3671c inh – Rv3671c serine protease inhibitors, primary screen, biochemical, fluorescence polarization, M. tuberculosis H37Rv; 320,000 compounds, 0.048% hits; P9WHR9; inhibition, % at 5.96 µM; in the data active means inhibition above about 38%;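 further: extracellular domain of Rv3671c used as enzyme; 0% = enzyme with DMSO and 100% = no enzyme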
Target sequence (P9WHR9 whole entry, looked up, the tested form may be a part): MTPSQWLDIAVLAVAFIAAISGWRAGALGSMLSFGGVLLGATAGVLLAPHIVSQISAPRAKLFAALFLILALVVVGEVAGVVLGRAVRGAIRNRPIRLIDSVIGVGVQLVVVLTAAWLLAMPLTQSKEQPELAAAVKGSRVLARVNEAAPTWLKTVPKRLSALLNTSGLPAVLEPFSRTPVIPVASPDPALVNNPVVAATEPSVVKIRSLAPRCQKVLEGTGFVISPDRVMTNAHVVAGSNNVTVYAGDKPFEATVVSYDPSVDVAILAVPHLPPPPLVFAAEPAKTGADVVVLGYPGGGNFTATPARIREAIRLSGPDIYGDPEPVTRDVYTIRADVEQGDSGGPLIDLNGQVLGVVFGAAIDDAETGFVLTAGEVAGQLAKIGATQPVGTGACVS
RecA intein inh – Mtb RecA intein splicing inhibitors, primary screen, biochemical, fluorescence, HTS; Protein RecA (Mycobacterium tuberculosis (strain ATCC 25618 / H37Rv)), P9WHJ3; cell-free RecA intein splicing; inhibition, % (concentration not given with the values); 290,000 compounds, 0.75% hits; in the data active means inhibition above about 30%;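 further: 0% = vehicle wells and 100% = reference inhibitor control wells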
FadD28 FP inh – inhibitors of FadD28 bisubstrate probe binding, primary screen, biochemical, fluorescence polarization, single point. Mycobacterium tuberculosis FadD28 fatty-acid-AMP ligase. 360,000 compounds, 0.22% hits. inhibition, % at 12.5 µM. AID 588549, 2011; in the data active means inhibition above about 8.5%, passing the limit was not always enough
TcdB GH inh – TcdB glycohydrolase inhibitors, primary screen, biochemical, single point, plate reader; Toxin B (Clostridioides difficile), P18177; AID 652162, 2013; inhibition, % at 9.99 µM; 350,000 compounds, 0.24% hits; TcdB glycohydrolase enzymatic assay; in the data active means inhibition above about 10%
Active calls of the source: *; i = inactive; · = no result given.

SMILES	BioA inh	Mtb UGM inh	Rv3671c inh	RecA intein inh	FadD28 FP inh	TcdB GH inh
CCc1c(O)nc(SCC(=O)Nc2ccc(OC)cc2)n(C2CCCCC2)c1=O	0.0	1.8	-2.5	1.1	1.0	·
COc1ccc(S(=O)(=O)Cc2ccc(C(=O)NCCc3ccc(S(N)(=O)=O)cc3)o2)cc1	2.7	1.9	1.6	0.2	0.3	-5.8
Cc1ccc(NC(=O)C2CCN(S(=O)(=O)c3cccs3)CC2)cc1	·	1.8	3.6	-1.7	0.0	0.5
Cc1cc(C)c(S(=O)(=O)N2CCCCC2C(=O)O)c(C)c1 (stereo not given)	·	3.9	-1.5	-0.6	-2.2	12.9*
O=C(C[C@@H]1C[C@@H]2c3cc(NC(=O)c4cccnc4)ccc3O[C@@H]2[C@@H](CO)O1)NCCN1CCCCC1	34.7	·	·	·	·	-1.9
O=c1c2nncn2c2cc(C(F)(F)F)ccc2n1CCNc1ncc(C(F)(F)F)cc1Cl	-2.1	3.6	-3.8	3.0	-0.3	-0.1
COc1ccccc1S(=O)(=O)N1CC[C@H]2[C@H](CO)Nc3ccc(-c4cccc(C#N)c4)cc3[C@H]21	19.6	·	·	·	·	·
COc1ccc(N=C2NC(=O)/C(=C/c3ccc(O)c(OC)c3)S2)cc1	·	-1.3	6.3	0.6	11.9*	0.6
Cc1nn(C(C)C(=O)Nc2ccccc2Cl)c(=O)c2nn(-c3ccccc3)c(C)c12 (stereo not given)	15.7	0.1	-6.4	-0.8	0.8	1.2
O=S(=O)(Nc1ccc(NS(=O)(=O)c2ccccc2)c2ccccc12)c1ccccc1	-4.5	·	·	·	4.7	-1.6
CC1=C(C#N)C(=O)NC(=O)/C1=C\c1ccc(-c2cc(C)c(C)cc2[N+](=O)[O-])o1	3.0	·	·	7.7	14.7*	-0.4
C[C@@H]1CN([C@@H](C)CO)S(=O)(=O)c2ccc(C#CC3CC3)cc2O[C@H]1CN(C)C(=O)c1ccccc1	-0.2	·	·	·	·	0.9
C[C@H]1CN([C@@H](C)CO)C(=O)c2cc(-c3ccc(C#N)cc3)cnc2O[C@@H]1CN(C)Cc1ccccn1	5.4	·	·	·	·	-0.6
Cc1ccc(CNC(=O)CSc2ncc(C(=O)Nc3ccccc3)c(=O)n2C)cc1	·	0.6	4.3	0.5	-4.5	1.8
O=C(CNc1cccc2ccccc12)N/N=C/c1ccc(C(=O)O)cc1	2.0	0.2	-1.4	1.6	38.2*	-0.8
CC1CCCC(NC(=O)NC(=O)CCl)C1C (stereo not given)	·	-2.3	4.8	47.7*	-2.5	1.0
O=C(Nc1ccc(NC(=O)c2cc([N+](=O)[O-])ccc2N2CCOCC2)cc1)c1cccs1	-2.1	0.9	-2.2	2.6	12.1*	0.6
CS(=O)(=O)N1CC2(C1)[C@H](c1ccccc1)[C@H](CO)N2C(=O)c1ccccc1	·	·	·	·	·	-0.6
COc1cc(/C=C2\C(=N)N3N=C(S(=O)(=O)CC(C)C)SC3=NC2=O)ccc1OC(=O)c1ccco1	·	-7.1	-6.2	31.8*	·	·
C[C@H]1CN([C@@H](C)CO)C(=O)c2cc(NC(=O)Cc3cn(C)c4ccccc34)ccc2O[C@@H]1CN(C)C(=O)Nc1ccc2c(c1)OCO2	-1.6	·	·	·	·	-1.5
O=C(Nc1ccc(O)cc1)/C(=C\c1ccncc1)NC(=O)c1ccccc1	-0.1	-1.4	-0.7	0.1	-4.8	23.6*
CCN1/C(=C2\SC(=S)N(Cc3ccccc3)C2=O)Sc2ccccc21	·	-2.2	2.4	0.2	0.1	0.7
C[C@@H]1CCCCO[C@@H](CN(C)C(=O)NC2CCCCC2)[C@@H](C)CN([C@@H](C)CO)C(=O)c2cc(NS(=O)(=O)c3cn(C)cn3)ccc2O1	·	·	·	·	·	0.0
O=C(O)C(c1ccccc1)N1C(=O)/C(=C\c2ccc(-c3ccccc3Cl)o2)SC1=S (stereo not given)	3.8	0.8	-7.8	17.8	11.2*	-0.6
CCCC(=O)N1CCC2(CC1)CN(C(=O)Nc1c(C)noc1C)[C@H](CO)c1c2c2ccc(OC)cc2n1C	·	·	·	·	·	-1.4
SMILES	BioA inh	Mtb UGM inh	Rv3671c inh	RecA intein inh	FadD28 FP inh	TcdB GH inh
CCc1ccc([C@@H]2CC=C(C(=O)O)CN2S(=O)(=O)c2ccc(C)cc2)cc1	-0.2	-2.6	-4.6	·	-1.2	1.4
NNC(=S)Nc1cccc(-c2n[nH]c(=S)o2)c1	3.3	2.5	10.4	2.7	9.5*	0.4
O=C(O)c1ccccc1C1=Nc2ccc(O)cc2Oc2cc(O)ccc21	·	14.3*	20.0	-1.0	-1.3	·
O=C(Nc1ccc(O)cc1)/C(=C/c1ccco1)NC(=O)c1ccccc1	·	3.4	-4.3	-0.6	-0.4	17.8*
O=C(NC1CCC1)[C@@H]1[C@@H](CO)[C@@H]2Cn3c(ccc(-c4ccncc4)c3=O)[C@@H]2N1CCc1ccccc1	·	·	·	·	·	-0.1
O=C(COC(=O)c1ccc(O)cc1)Nc1ccc(Cl)cc1	·	1.7	2.0	3.8	·	2.7
CCOC(=O)CNc1ccc2c(c1)OCO2	-6.1	11.7*	6.4	-3.6	0.4	·
O=C(/C=C/c1ccccc1)c1ccc2c(c1)OCCCCO2	-0.2	1.5	5.9	8.0	-2.5	·
COc1ccc(S(=O)(=O)Nc2cccc3c2O[C@H](CN(C)C(=O)NC2CCCCC2)[C@H](C)CN([C@H](C)CO)C3=O)cc1	0.8	·	·	·	·	0.3
Cc1ccc(C(C[N+](=O)[O-])c2c(-c3ccccc3O)[nH][nH]c2=O)cc1 (stereo not given)	·	2.0	-29.6	52.7*	-32.8	·
Nc1ccc2ccc3cccc[n+]3c2c1	-202.3	62.5*	-16.1	i	-0.1	1.5
c1ccc(-c2nnc(OCC3CCCO3)c3ccccc23)cc1 (stereo not given)	6.8	5.7	-3.8	6.0	0.6	10.5*
CN(C)c1ccc2cc(S(=O)(=O)O)cc(O)c2c1	-4.6	·	·	·	19.3*	-9.6
CCN1C(=O)c2cccc3c(N)ccc(c23)C1=O	-33.4	36.8*	23.3	-190.1	-4.3	2.2
Cc1noc(C)c1S(=O)(=O)N(C)C[C@H]1OCCCC[C@H](C)Oc2ccc(NS(=O)(=O)c3cccs3)cc2C(=O)N([C@@H](C)CO)C[C@H]1C	·	·	·	·	·	0.1
COc1cc(C(O)c2nc3ccccc3s2)cc(OC)c1OC (stereo not given)	2.3	1.2	-3.2	0.3	24.3*	-0.1
CCCC(O)C#Cc1cnc2c(c1)C(=O)N([C@H](C)CO)C[C@H](C)[C@H](CN(C)C(=O)Nc1c(C)noc1C)O2 (stereo not given in full)	-0.4	·	·	·	·	0.6
COc1ccc2c3c(n(C)c2c1)[C@H](CO)N(C(=O)NC1CCCC1)CC31CCN(C)CC1	·	·	·	·	·	0.5
Cc1noc(NS(=O)(=O)c2ccc(NC(=O)C(Cl)(Cl)Cl)cc2)c1C	0.5	1.6	-2.9	-4.7	-3.5	0.0
Nc1nc(CCOc2ccc(F)cc2)cs1	·	·	·	0.7	-1.6	11.1*
COc1ccc(C(=O)Nc2ccccc2C(=O)O)cc1Cl	·	-1.4	-12.3	-0.3	-6.7	10.3*
Cn1cnc([N+](=O)[O-])c1S(=O)(=O)Oc1cccc2ccccc12	3.7	·	·	·	-1.0	1.6

High-throughput results from PubChem.
